High-throughput results: PubChem, several laboratories
TIM10 inh = growth inhibitors of isogenic TIM10 control yeast, primary screen, counter-screen for tim10-1 yeast inhibitor project, luminescence, uHTS; S. cerevisiae TIM10 strain growth, BacTiter-Glo luminescence, 24 h; inhibition, % at 10 µM; 330,000 tested, 1.4% active;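 active means inhibition of 40% or more at the single tested concentration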;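 further: wild-type TIM10 isogenic control strain grown at permissive 25 °C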
PfHsp90 set2 = growth inhibition of PfHsp90-expressing yeast, primary screen, antimalarial PfHsp90 inhibitor project, S. cerevisiae, BacTiter-Glo luminescence, single point, set 2 | BacTiter-Glo ATP, 48 h; yeast lacking PDR1 and PDR3 efflux regulators | inhibition, % at 9.4 µM | 310,000 tested, 0.32% active | AID 504621, 2011;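 active means every replicate shows inhibition above about 80%, whatever the replicate mean, limit read from the data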;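 further: 0% = DMSO neutral controls and 100% = 20 µM radicicol positive controls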
tim23-1 inh = growth inhibitors of tim23-1 mutant yeast, primary screen, luminescence, uHTS; S. cerevisiae tim23-1 growth, BacTiter-Glo luminescence, 24 h; inhibition, % at 20 µM; 330,000 tested, 1.3% active;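 active means growth inhibition of the mutant yeast at or above 50%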;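 further: temperature-sensitive mutant grown at 25 °C; plate controls were DMSO-treated mutant yeast for no effect and medium wells lacking yeast for full effect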
Rce1 inhib = yeast Rce1p protease inhibitors, primary screen, biochemical, fluorescence, cell-free homogeneous; yeast membranes, quenched prenylated peptide cleavage fluorescence; calls only; 290,000 tested, 0.27% active; AID 2563, 2010;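 active means fall in fluorescence gain of 50% or more versus controls, with final raw signal at or below 3038400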;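 further: plate controls were neutral control wells for no effect and wells lacking membranes for full effect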
Target sequence (Q03530 whole entry, looked up): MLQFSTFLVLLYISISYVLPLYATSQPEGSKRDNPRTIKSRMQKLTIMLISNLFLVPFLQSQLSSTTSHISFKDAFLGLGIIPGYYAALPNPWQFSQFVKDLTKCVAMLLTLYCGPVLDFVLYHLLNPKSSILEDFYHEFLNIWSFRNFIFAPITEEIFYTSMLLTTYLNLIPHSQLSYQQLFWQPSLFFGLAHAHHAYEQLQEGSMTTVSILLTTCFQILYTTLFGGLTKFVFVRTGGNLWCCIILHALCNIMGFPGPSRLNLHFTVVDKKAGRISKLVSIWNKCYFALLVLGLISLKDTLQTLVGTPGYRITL
tim10-1 inh = growth inhibitors of tim10-1 mutant yeast, primary screen, luminescence, uHTS. S. cerevisiae tim10-1 ts strain growth, BacTiter-Glo, 24 h. inhibition, % at 20 µM. 330,000 tested, 2.2% active. AID 463190, 2010;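 active means inhibition of at least 40%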;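 further: mutant grown at 25 °C; 0% = DMSO wells with yeast and 100% = wells holding no yeast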
tim10-1 confirm = growth inhibitors of tim10-1 mutant yeast, confirmation, single concentration, luminescence, S. cerevisiae. inhibition, % at 20 µM. 7,400 tested, 56% active. shares compounds with tim10-1 inh. S. cerevisiae tim10-1 ts strain growth, BacTiter-Glo, 24 h;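 active means inhibition of yeast growth at or above a set limit in either of two repeat tests at 20 µM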;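 further: tim10-1 mutant grown at permissive 25 °C to find synthetic lethal compounds; 0% = DMSO yeast wells and 100% = medium wells without yeast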
tim10 confirm = growth inhibitors of wild-type TIM10 yeast, confirmation, counter-screen for tim10-1 synthetic lethality project, single concentration, luminescence, S. cerevisiae | S. cerevisiae tim10 strain growth, BacTiter-Glo luminescence, 24 h | inhibition, % at 10 µM | shares compounds with TIM10 inh | 4,600 tested, 63% active;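 active means inhibition of yeast growth at or above a set limit in either of two replicates at 10 µM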;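 further: this counterscreen used the strain with wild-type TIM10; 0% = yeast with DMSO and 100% = medium wells lacking yeast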
Numbers without * were called inactive; i = inactive; / = no result given; + = active, no number. Shown are actives, neighbours in structure and some others; about 3.7% of the full set was active somewhere.

SMILES | TIM10 inh | PfHsp90 set2 | tim23-1 inh | Rce1 inhib | tim10-1 inh | tim10-1 confirm | tim10 confirm
Cn1c(SCC(=O)N/N=C/C=C/c2ccco2)nc2ccccc21 | -5 | 8 | 16 | i | 25 | / | /
Cc1ccccc1NC(=S)N(Cc1cccs1)C1CCCC1 | 15 | -5 | 35 | i | 35 | / | /
Nc1cnc(CNc2ccccc2Cl)cn1 | 3 | -13 | 5 | i | 4 | / | /
CCOc1ccccc1NC(=O)C1C2CCC3C(CCC21)C3(Cl)Cl (configuration not stated) | 47* | 7 | 32 | i | 40 | 31* | 43*
COc1ccc(C(=O)C(CN2CCOCC2)c2ccccc2)cc1 (configuration not stated) | 48* | 11 | 23 | i | 55* | 54* | 66*
CCCCn1nc(NC(=O)c2cccs2)c2cc3cc(OC)ccc3nc21 | 20 | / | 28 | i | 23 | / | /
Cc1ccc(-n2c(O)c(C=Nc3ccc4c(c3)OCO4)c3ccccc3c2=O)cc1C | -6 | -10 | -40 | i | 6 | / | /
Clc1ccccc1CSc1cc2c(nn1)-c1ccccc1CC2 | 15 | 18 | 17 | i | 24 | / | /
Cn1c2ccccc2c(=O)c2c(=O)n(-c3ccccc3)c(-c3ccc(C(C)(C)C)cc3)nc21 | 82* | -24 | 47 | i | 48* | -5 | -8
CCN(CC)c1ccc(/C=N/NC(=S)NCc2ccc(OC)cc2)cc1 | 45* | 0 | 12 | + | 45* | 27 | 42*
Cc1nc(N)sc1N=Nc1ccc(Br)cc1 | 60* | -14 | 48 | i | 44* | 29* | 58*
Cc1ccccc1CS(=O)(=O)c1nnc([C@H](Cc2ccccc2)NC(=O)OC(C)(C)C)o1 | 68* | 109* | 33 | i | 72* | 51* | 50*
O=C(/C=C/c1ccccc1)N1CCC[C@H]1CO | 10 | 7 | 8 | i | -4 | / | /
CCN(CC)/C(Sc1ccccc1)=C(/C(Cl)=C(Cl)Cl)[N+](=O)[O-] | 42* | -8 | 39 | i | 46* | 33* | 35*
COCCN(CC(=O)Nc1ccccc1)S(=O)(=O)c1ccc(S(=O)(=O)N2CCCC2)cc1 | 4 | -12 | 4 | i | 0 | / | /
COc1ccccc1N1CCN(Cc2ccc(O)c3ncccc23)CC1 | 50* | -26 | 31 | i | 42* | 23 | 35*
Cc1cccc(N2C(=O)CC(Sc3ccccc3C(=O)O)C2=O)c1 (configuration not stated) | 41* | 1 | 34 | i | 49* | 46* | 15
CSCc1c(C(=O)NC2CCCc3ccccc32)oc2ccccc12 (configuration not stated) | 41* | -1 | 24 | i | 50* | 33* | -2
CCOC(=O)c1c(CSc2ccc(CC)cc2)oc2ccc(O)c(CN(C)C)c12 | 55* | 15 | 24 | i | 49* | 58* | 65*
COc1cccc(NC(=O)CN(C)S(=O)(=O)/C=C/c2ccccc2)c1 | 15 | 6 | 16 | / | 27 | / | /
CN(C(=O)COC(=O)c1cccc(F)c1)c1ccccc1 | -5 | 0 | 31 | i | 27 | / | /
O=C(COc1c(F)c(F)c(C(F)(F)F)c(F)c1F)Nc1ccc(N2CCOCC2)c(Cl)c1 | 43* | 6 | 41 | i | 58* | 45* | 34*
O=C(CCC1CCCN(C(=O)c2ccc3c(c2)OCO3)C1)NCc1ccc(F)c(F)c1 (configuration not stated) | 8 | 11 | -1 | i | 13 | / | /
Cc1ccc(-n2ncc3c2CC(C)(C)CC3NC(=O)CCN2CCCO2)cc1 (configuration not stated) | 0 | 19 | 14 | i | 0 | / | /
